Sampled rows, rich in hits. Any-hit rate of the full collection: about 10%.
Six1-Eya2 blk: qHTS Assay for Inhibitors of the Six1/Eya2 Interaction; AlphaScreen GST-Six1/His-Eya2 binding, biochemical; hits give low values; AID 651725, 2012; activity change, % (test concentration not listed); 0.56% of 360,000 active; Homeobox protein SIX1 (Homo sapiens) + Protein phosphatase EYA2 (Homo sapiens), …; in the data active = activity change below about -65%; inconclusive = mostly about -30% to -63%; also: % is scaled to controls: 0 for no effect and ±100 for the full control effect
Target sequence (O00167 whole entry, looked up): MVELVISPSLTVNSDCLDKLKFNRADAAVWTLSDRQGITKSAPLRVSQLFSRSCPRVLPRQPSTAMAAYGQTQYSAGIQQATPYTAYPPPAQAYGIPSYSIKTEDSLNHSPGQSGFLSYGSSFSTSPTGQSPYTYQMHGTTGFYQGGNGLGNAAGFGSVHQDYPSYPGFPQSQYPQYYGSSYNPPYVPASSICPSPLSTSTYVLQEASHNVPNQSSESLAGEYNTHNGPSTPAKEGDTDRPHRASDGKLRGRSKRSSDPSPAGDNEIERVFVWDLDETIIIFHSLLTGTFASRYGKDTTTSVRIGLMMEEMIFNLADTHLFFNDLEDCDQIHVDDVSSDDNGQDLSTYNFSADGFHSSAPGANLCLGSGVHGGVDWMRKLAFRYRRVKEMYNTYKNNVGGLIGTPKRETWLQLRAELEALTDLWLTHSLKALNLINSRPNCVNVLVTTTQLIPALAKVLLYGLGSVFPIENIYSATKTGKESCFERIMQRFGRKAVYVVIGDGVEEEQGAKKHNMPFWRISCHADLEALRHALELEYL
Target sequence (Q15475 whole entry, looked up): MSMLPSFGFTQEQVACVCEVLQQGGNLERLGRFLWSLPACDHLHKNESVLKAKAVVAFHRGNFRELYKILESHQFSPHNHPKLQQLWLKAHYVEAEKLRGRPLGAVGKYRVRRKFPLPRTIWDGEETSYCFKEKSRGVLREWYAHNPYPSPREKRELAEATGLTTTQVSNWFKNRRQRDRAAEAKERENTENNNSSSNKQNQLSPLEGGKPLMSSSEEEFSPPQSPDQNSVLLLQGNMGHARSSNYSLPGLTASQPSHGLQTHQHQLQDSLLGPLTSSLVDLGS
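Homogeneous AlphaScreen proximity assay pairing GST-Six1 with His-tagged Eya2 (added as 5X mix: 250 nM and 500 nM) in 50 mM Tris pH 8.0, 300 mM NaCl, 1 mM TCEP. Glutathione donor and nickel acceptor beads; 1 h, 37 °C, dark.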
HP1b chromo inh: HTS for Inhibitors of HP1-beta Chromodomain Interactions with Methylated Histone Tails. Potency, µM (series often up to 114 µM), inactives show at the top dose activity change, negative = inhibition, most hits filed as inhibitors. 0.56% of 390,000 active. Chromobox protein homolog 1 (Homo sapiens), P83916. AID 540317, 2011. AlphaScreen HP1-beta / biotin-H3K9me3 peptide binding; also: potency is read from the fitted curve at half-maximal effect; nearly all actives have a fitted effect of over 70% in size
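HP1-beta protein (50 nM final) preincubated 30 min at room temperature with biotinylated H3(1-18)K9me3 peptide (50 nM) in PBS pH 7.4, 0.01% Tween-20, then compound added for 30 min. AlphaScreen streptavidin donor/nickel chelate acceptor beads (10 ug/mL final), 30 min dark, luminescence read.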
G9a block: qHTS Assay for Inhibitors of Histone Lysine Methyltransferase G9a | Histone-lysine N-methyltransferase EHMT2 (Homo sapiens), Q96KQ7 | G9a H3K9 monomethylation, AlphaScreen, 2 h | Potency, µM (top dose mostly 102 µM), inactives show at the highest dose activity, negative = inhibition, actives largely listed as inhibitors | 8.8% of 350,000 active; also: potency is read from the fitted curve at half-maximal effect; % is scaled to controls: 0 for no effect and ±100 for the full control effect; nearly all actives have a fitted effect of over 75% in size
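Signal arises when biotinylated H3K9 peptide, once monomethylated, bridges streptavidin donor and antibody-captured acceptor beads. Enzyme at 20 nM was preincubated 15 min with test compounds; peptide 500 nM and SAM 20 uM then reacted for 2 h.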
BAZ2B inh: qHTS Assay for Inhibitors of BAZ2B; 4.4% of 360,000 active; Potency, µM (titrated, usually from 114 µM), for the others: top-dose activity change, negative = inhibition, usual class: inhibitors; AID 504333, 2011; AlphaScreen BAZ2B-H3K14Ac peptide displacement; Bromodomain adjacent to zinc finger domain protein 2B (Homo sapiens), Q9UIF8; also: potency is read from the fitted curve at half-maximal effect; % is scaled to controls: 0 for no effect and ±100 for the full control effect; nearly all actives have a fitted effect of over 60% in size
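AlphaScreen displacement: compounds (up to 110uM) incubated 30 min at room temperature with a preformed 50 nM BAZ2B/50 nM biotinylated H3K14Ac peptide complex in PBS pH 7.4 with Tween-20. Donor and acceptor beads at 10 ug/mL final added, 20 min light-protected before reading.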
JMJD2A Tudor inh: qHTS Assay for Inhibitors of JMJD2A-Tudor Domain. AlphaScreen JMJD2A-Tudor / H3K4me3 peptide binding. Potency, µM (series often up to 114 µM), for inactives: top-dose activity change, negative = inhibition, usual class: inhibitors. 4.4% of 390,000 active. AID 504339, 2011; also: potency is read from the fitted curve at half-maximal effect; % is scaled to controls: 0 for no effect and ±100 for the full control effect; nearly all actives have a fitted effect of over 50% in size
CtBP-E1A blk: qHTS Assay for Inhibitors of the CtBP/E1A Interaction | CtBP / adenovirus E1A interaction (AlphaScreen) | AID 651724, 2012 | 0.49% of 340,000 active | activity change, % (test concentration not listed) | AlphaScreen GST-E1A/His-CtBP binding, 1536-well; hits give low values; in the data active = activity change below about -65%; inconclusive = mostly about -30% to -63%; also: % is scaled to controls: 0 for no effect and ±100 for the full control effect
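Homogeneous bead-based format: GST-tagged E1A captured on glutathione donor beads, His-tagged CtBP on nickel acceptor beads; compounds precede bead addition by 2 h at 37 °C.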
Starred values were filed as active, the others as inactive; u = inconclusive; x = no result given; [ ] = remark or other dose. Unless noted, calls follow the shape of the dose curve; as a rule, active = well fitted inhibition curve with a large enough effect; inconclusive = small, poorly fitted or top-dose-only effect; inactive = no such curve, though single readings can be large or run the other way.

SMILES	Six1-Eya2 blk	HP1b chromo inh	G9a block	BAZ2B inh	JMJD2A Tudor inh	CtBP-E1A blk
COc1cccc(OC)c1C(=O)Nc1nnc(-c2cccs2)s1	2.1	-2.1%	x	-1.1%	-13.8%	1.3
CCOc1ccc(OCc2ccc(C(=O)N3CCOCC3)cc2)cc1	-2.8	21.2%	-37.6%[59 µM]	-16.0%	-2.1%	-2.5
CCC(CC)C(=O)Oc1c(C(=O)N(C)C)cccc1-c1ccccc1	3.6	-15.0%	x	x	-19.6%	-0.2
Cn1c(=O)c2[nH]c(CN3CCN(Cc4ccccc4)CC3)nc2n(C)c1=O	-4.4	9.4%	u	-5.4%	8.91µM*	-5.7
COc1ccc(/C=C2\SC(=O)N(CCNC(=O)CN3C(=O)NC4(CCCC4)C3=O)C2=O)cc1	2.7	13.0%	50.1µM*	9.2%	-20.7%	-6.0
COc1ccc([C@H]2C=C3CN(C(=O)OC(C)(C)C)S(=O)(=O)[C@H]3C[C@H]2OC(=O)c2cccs2)cc1	-8.4	36.3%	8.6%[12.7 µM]	-20.4%	-17.7%	-9.8
Clc1ccccc1N1CCN(Cc2c[nH]c3ccccc23)CC1	-6.6	u	x	x	20µM*	-21.1
COc1ccc2c(c1OC)C(=O)OC2CC(=O)c1ccc(O)c(O)c1 (centres undefined)	-7.3	2.4%	39.8µM*	u	5.01µM*	-2.1
COc1ccc(NC(=O)CCS(=O)(=O)c2cc3c4c(c2)CCN4C(=O)CC3)c(OC)c1	x	4.2%	u	-29.7%	-15.7%	x
COc1ccc(C(=O)NCC(c2cccnc2)N2CCN(c3ccccc3F)CC2)cc1OC (centres undefined)	x	4.7%	5.3%[59 µM]	-11.7%	-18.4%	x
O=C(O)/C=C/C(=O)Nc1ccc(N2CCOCC2)nc1N1CCOCC1	-2.4	u	8.91µM*	-21.5%	-33.8%	3.2
COc1ccc(-c2nc3ccc(C)cn3c2NCc2ccccc2)cc1SC1CCCCC1	-4.5	34.1%	2.2%[2.33 µM]	50.1µM*	79.4µM*	-12.8
Cc1cccc(-c2nsc(SCC(=O)Nc3nccs3)n2)c1	1.8	-8.1%	10µM*	-5.3%	u	8.8
O=C(CN1C(=O)c2ccc([N+](=O)[O-])cc2C1=O)Nc1ccccc1N1CCCC1	-2.7	-18.0%	u	-2.6%	-22.8%	0.3
CC(C)COCc1ccc(O)c2ncccc12	-79.4*	16.5%	-10.8%[59 µM]	25.1µM*	44.7µM*	-90.9*
COc1ccc(NC(=O)CCc2nnc3ccc(NCc4ccco4)nn23)cc1	-3.5	20.9%	17.7%	-30.1%	-28.2%	-2.4
COc1cccc2sc(N(CCN(C)C)C(=O)/C=C/c3cccs3)nc12	-2.5	11.4%	15.8µM*	x	-33.3%	3.0
Cc1ccccc1NC(=O)CSc1nc2c(oc3ccccc32)c(=O)n1Cc1ccco1	x	31.0%	-25.7%[59 µM]	2.3%	-10.2%	x
CC1=C(C(=O)N(C(C)C)C(C)C)CC(CC(=O)NCc2ccco2)C(=O)N1Cc1ccc(C(C)(C)C)cc1 (centres undefined)	-8.9	x	x	x	x	0.1
Cc1cc(C)nc(NN2C(=O)/C(=C/c3ccc(O)cc3)SC2=S)n1	-16.0	-2.0%	28.2µM*	u	u	u
Cc1ccc2nc(CSc3nnc(Cc4cccs4)n3C3CCCCC3)cc(=O)n2c1	4.4	45.8%	u	-1.8%	-26.7%	5.8
COc1ccc(C(=O)NC(c2ccccc2Cl)c2cc(Cl)c3cccnc3c2O)cc1 (centres undefined)	x	27.2%	20.1%[59 µM]	8.5%	u	x
Cc1c(OCC(=O)NCc2ccccn2)ccc2c3c(c(=O)oc12)CCCC3	3.6	13.5%[57 µM]	u	-13.1%	50.1µM*	x
Cc1ccc(CNc2ncnc3ccc(-c4c(C)noc4C)cc23)cc1	x	x	x	x	-12.4%	x
Cc1ccc(N=C2NC(=O)S/C2=C\c2ccco2)cc1	-0.4	0.8%	u	63.1µM*	17.8µM*	-0.8
SMILES	Six1-Eya2 blk	HP1b chromo inh	G9a block	BAZ2B inh	JMJD2A Tudor inh	CtBP-E1A blk
NS(=O)(=O)c1ccc(NC(=O)CN2CCN(S(=O)(=O)c3cccs3)CC2)cc1	2.6	5.2%	50.1µM*	-7.6%	-27.0%	3.4
Cc1cc(Cl)ccc1NC(=O)CCN1C(=O)NC(C)(C)C1=O	1.2	33.9%	-13.3%[2.33 µM]	6.6%	6.7%	4.4
CCN(CC(=O)Nc1ccccc1C(F)(F)F)C(=O)/C=C/c1ccc(Cl)c([N+](=O)[O-])c1	7.3	20.2%	17.8µM*	-5.4%	-13.8%	-3.9
O=C(NCc1ccccc1Cl)c1ccc2c(=O)n(CCCN3CCCC3=O)c(=S)[nH]c2c1	4.9	22.2%	-10.8%[59 µM]	3.8%	-9.8%	-5.8
O=C1C2C3C=CC(C4CC34)C2C(=O)N1/N=C/c1ccc(-c2ccc([N+](=O)[O-])cc2)o1 (centres undefined)	-8.4	27.0%	4.5%[59 µM]	-11.6%	-1.3%	3.1
CCOc1ccc(NC(=O)CSc2nnc(Cc3cccn3C)n2-c2ccc(OC)cc2)cc1	-13.5	u	0.1%[12.7 µM]	u	u	-13.0
CCN(CC)CCCN1C(=O)C(O)=C(C(=O)c2ccc(C)o2)C1c1ccc(C)o1 (centres undefined)	1.4	42.9%	20µM*	-29.5%	u	0.8
CCC(Nc1ncnc2ccc(-c3c(C)noc3C)cc12)c1ccccc1 (centres undefined)	x	x	x	x	-33.1%	x
CCn1ccnc1CNCc1cn(-c2cc(C)ccc2C)nc1-c1ccccc1	-81.7*	10.1%	-10.2%	39.8µM*	u	x
O=C(NNc1ccc(F)cc1F)C1CCC1	-12.7	22.6%	17.8µM*	1.9%	-6.4%	-23.1
O=C(Nc1ccc(N2CCOCC2)c(Cl)c1)c1ccc(Br)o1	1.7	11.3%	-50.3%[12.7 µM]	-0.2%	-12.0%	1.8
CCS(=O)(=O)c1ncc(Cl)c(C(=O)N(Cc2ccccc2)Cc2ccco2)n1	x	23.2%	u	-19.3%	-15.3%	x
COc1cc(/C=C/C(=O)OCC(=O)NC2CC2)cc(S(=O)(=O)N2CCc3ccccc32)c1OC	-5.9	-0.3%	56.2µM*	-23.1%	-18.6%	-1.7
Cc1ccc(CNCCNCCO)s1	-14.1	46.1%	39.8µM*	-36.1%	-5.6%	5.0
COc1ccc(/C=N/NC(=O)Nc2cccc3nsnc23)cc1	-18.3	11.0%	-0.4%[59 µM]	-28.2%	70.8µM*	5.2
S=c1[nH]nc(-c2cccc(Cl)c2)n1/N=C/c1ccco1	-6.1	-18.4%	3.55µM*	-28.5%	31.6µM*	2.3
CCCCSc1nnc2c(n1)OC(c1ccc(Br)s1)N(C(C)=O)c1ccccc1-2 (centres undefined)	x	16.0%	10µM*	u	u	x
